Compounds with a hit are over-represented: about 8.7% of the library has one in this group of screens.
VACV mCherry inh: vaccinia inhibition (mCherry reporter); Vaccinia virus mCherry reporter infection, fluorescence; Potency, µM (series often up to 36.5 µM), for the others: at the top dose activity change, negative = inhibition, usual class: inhibitors; hit rate 0.63% among 310,000; AID 720579; calls by dose curve; tested in A549 cells; also: nearly all actives have a fitted effect of over 35% in size
Pf growth 48h: P. falciparum growth inhibition at 48 hours (one generation); P. falciparum luciferase growth in erythrocytes, 48 h; Potency, µM (series often up to 28.7 µM), for inactives: at the highest dose activity change, negative = inhibition, usual class: inhibitors; hit rate 5.9% among 310,000; AID 504832
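Here the parasites carry a stable luciferase gene and grow inside erythrocytes in Albumax-based RPMI medium with compound for one erythrocytic cycle. Activity is scored as loss of luminescent signal.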
Pf growth 96h: inhibits malaria parasite growth, 96 h; Potency, µM (titrated, usually from 28.7 µM), for the others: at the highest dose activity change, negative = inhibition, most hits filed as inhibitors; hit rate 6.9% among 320,000; AID 504834; P. falciparum luciferase reporter growth, 96 h
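P. falciparum expressing integrated firefly luciferase, in erythrocytes at 2% hematocrit, 0.05% parasitemia, incubated with compounds 96 h at 37 C, 5% CO2. Growth inhibition read as loss of luminescence; two-generation exposure targets delayed-death apicoplast inhibitors.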
VACV Venus inh: vaccinia inhibition (Venus reporter); Vaccinia virus Venus reporter expression, fluorescence; Potency, µM (series often up to 36.5 µM), inactives show top-dose activity change, negative = inhibition, usual class: inhibitors; hit rate 0.46% among 330,000; calls by dose curve; tested in A549 cells; also: nearly all actives have a fitted effect of over 30% in size
AMA1 RON2 block: disrupts binding of P. falciparum AMA1 to RON2; AlphaScreen AMA1-biotinylated RON2 peptide binding; Potency, µM (series often up to 58.2 µM), for the others: at the top dose activity change, negative = inhibition, hits mostly inhibitors; hit rate 0.2% among 360,000;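 also: 0% = vehicle wells and -100% = peptide control; nearly all actives have a fitted effect of over 45% in size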
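AMA1 (3D7) with his tag at 25 nM final met compounds first, then biotinylated RON2 peptide at 25 nM; detection used donor plus acceptor beads, 10 µg/mL apiece, read by AlphaScreen after 30 min at room temperature.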
The depositor's hits bear a star; i = inactive; ? = inconclusive; nt = no result shown; [ ] = remark or other dose. Unless noted, calls follow the shape of the dose curve; as a rule, active = well fitted curve in the direction sought with a large enough effect; inconclusive = small, poorly fitted or top-dose-only effect, or another doubt; inactive = no such curve, though single readings can be large; an effect the other way counts as inactive or inconclusive. Unless noted, % is scaled to controls: 0 for no effect and ±100 for the full control effect; potency is read from the fitted curve at half-maximal effect.

SMILES	VACV mCherry inh	Pf growth 48h	Pf growth 96h	VACV Venus inh	AMA1 RON2 block
CCOc1cc(N2CCOCC2)c(OCC)cc1NC(=O)Cc1cccc(OC)c1	nt	?	?	-8%	-4%
COc1cc(-c2nnc(SCC(=O)N(Cc3ccccc3)C(C)(C)C)o2)cc(OC)c1OC	-20%	10µM*	3.7µM*	?	0%
O=C(O)CC(NS(=O)(=O)c1ccc(Br)s1)c1ccccc1 (stereo not drawn)	-11%	nt	nt	-6%	nt
Cc1c(C(=O)N2CCC(C)CC2)c(S(=O)(=O)NCc2ccccc2)c(C)n1C	-13%	nt	nt	-11%	nt
CN(C)S(=O)(=O)c1ccc2c(c1)nnn2CCNC(=O)Nc1ccc(Br)cc1	-6%	nt	nt	-1%	nt
O=C(Nc1sc2c(c1C(=O)Nc1ccc(Cl)cc1)CCCC2)c1cccs1	13µM*	nt	nt	?	nt
Cn1nnnc1SCCCNCc1ccccc1OCc1ccccc1F	-18%	nt	nt	-20%	nt
O=C(O)c1ccc(N2C(=O)c3[nH]nc(-c4ccccc4)c3C2c2cccc(F)c2)cc1 (stereo not drawn)	-7%	nt	nt	-2%	nt
CSCC[C@@H](C(=O)NCc1cccs1)N1Cc2ccccc2C1=O	i	nt	8.3µM*	-17%	-3%
CCCCOC(=O)c1ccc(NS(=O)(=O)c2c(C)nc3scc(C)n3c2=O)cc1	-22%	nt	nt	-25%	nt
COc1ccc(S(=O)(=O)NCC(c2ccco2)N2CCN(c3ccc(F)cc3)CC2)cc1C (stereo not drawn)	-22%	nt	nt	-19%	nt
Cc1ccc2nc(N)[nH]c(=O)c2c1Sc1ccncc1	nt	4.8µM*	2.1µM*	nt	nt
N#Cc1sc2nc3c(cc2c1N)CCCC3	-7%	74%	12µM*	-20%	20%[11.6 µM]
O=C1N2CCSC2=NC1(NS(=O)(=O)c1ccccc1)C(F)(F)F (stereo not drawn)	nt	-12%	1µM*	-10%	-1%
Cc1ccc(C)c(-c2[nH]c3c(c2-c2c(-n4cccc4)n(C)c(=O)[nH]c2=O)c(=O)[nH]c(=O)n3C)c1	-11%	nt	nt	-1%	nt
CN(Cc1ccccc1)C(=O)c1ccc(NC(=O)Cc2ccc(NC(=O)C3CCCN(C(=O)CCc4ccccc4)C3)cc2)cc1 (stereo not drawn)	10µM*	nt	nt	?	2%
CCC(C)c1ccccc1NC(=O)c1cc2cccc([N+](=O)[O-])c2[nH]1 (stereo not drawn)	-11%[7.34 µM]	?	2.9µM*	-4%[7.34 µM]	-14%
CSc1cccc(NC(=O)Cn2nnc(C(=O)NCCc3ccccc3)c2N)c1	-9%	nt	nt	-1%	nt
O=C(Nc1ccc(OC(F)(F)F)cc1)N1CCN(c2ccnc3cc(Cl)ccc23)CC1	nt	?	?	nt	3%
Cc1cccc(N(Cc2ccccc2)C(=O)c2cccc(S(=O)(=O)N3CC(C)OC(C)C3)c2)c1 (stereo not drawn)	-2%	13µM*	?	-24%	-7%
COc1ccc(Cn2c(=S)[nH]c3cc(C(=O)NCc4cccnc4)ccc3c2=O)cc1	-13%	4%	19%	-8%	56%
COc1ccc(Cn2ccnc2SCC(=O)Nc2ccc(C)cc2C)cc1	i	nt	nt	-11%	nt
CC(=O)c1c(C)[nH]c2ccc(OCC(O)CNCCc3ccccc3)cc12 (stereo not drawn)	-6%	nt	nt	-17%	nt
CC(=O)N1CCCc2cc(S(=O)(=O)N3CCC(C(=O)NCCC(C)C)CC3)ccc21	-4%	nt	nt	-9%	nt
COC(COC(N)=O)C1=C(N2CC2)C(=O)C(C)=C(N2CC2)C1=O (stereo not drawn)	?	nt	nt	2.8µM*	-3%
SMILES	VACV mCherry inh	Pf growth 48h	Pf growth 96h	VACV Venus inh	AMA1 RON2 block
Cc1ccc(CSCC(=O)Nc2cc(S(=O)(=O)N3CCOCC3)ccc2OC(C)C)cc1	-13%	10µM*	6.6µM*	-9%	-5%
O=C(Nc1nc(-c2ccc(F)cc2)cs1)C1CCN(C(=O)c2ccc(F)cc2)CC1	?	?	6.6µM*	?	-5%
O=C(c1c(F)cccc1F)N(Cc1cccs1)C1CCCC1	nt	-12%	31%	nt	13%
COCCCOc1ccnc(CS(=O)c2nc3ccccc3[nH]2)c1C (stereo not drawn)	-5%	40%	57%	-26%	62%
COc1ccccc1C(=O)NCCC(=O)N1CCCCC1	nt	41%	26%	nt	-2%
CCOc1ccccc1NC(=O)C1CCN(S(=O)(=O)c2cccc3nonc23)CC1	10%	nt	nt	0%	nt
CN(Cc1ccccc1)C(=O)COC(=O)c1cc(S(=O)(=O)N(C)C)ccc1N1CCCC1	-22%	9.3µM*	12µM*	-13%	-13%
Cc1ccc(C2Nc3cc(C)c(C)cc3-n3c(-c4ccccc4)c4c(=O)n(C)c(=O)n(C)c4c32)o1 (stereo not drawn)	-19%	nt	nt	-13%	nt
CCCC(C)NC(=S)NC(=O)c1cc(S(=O)(=O)N2CCOCC2)ccc1C (stereo not drawn)	-11%	?	?	-23%	13%[11.6 µM]
CCN(CC)CC(O)Cn1c2ccccc2c2ccccc21 (stereo not drawn)	nt	?	nt	-14%	1%
O=C(NCC1CCC2(CCN(Cc3cccc4ncccc34)CC2)O1)c1ccccc1 (stereo not drawn)	-3%	nt	nt	-7%	nt
CCOC(=O)N1CCc2c(sc3ncn(Cc4ccc(F)cc4)c(=O)c23)C1	-9%	10µM*	5.9µM*	-23%	-10%
CC(C)CN(CCNC(=O)c1cc(-c2ccc(Cl)s2)nc2ccccc12)CC(C)C	-25%	nt	nt	-18%	nt
O=C(c1cccc(Cl)c1)N1CCC(=O)N([C@H](COCc2ccccc2)Cc2ccccc2)CC1	1%	nt	nt	-6%	1%
C=C[C@@H]1c2ccccc2N(S(=O)(=O)c2ccc(C)cc2)[C@H](c2ccc(OC(C)=O)cc2)C1(C#N)C#N	?	3.7µM*	?	?	-5%
Cc1cccc(N(Cc2ccccc2)C(=O)c2ccc(C)c(S(=O)(=O)N3CCOCC3)c2)c1	nt	7.4µM*	?	nt	-8%
CCOc1cc(N(CC)CC)ccc1/C=C(/C#N)c1nc2ccccc2[nH]1	nt	-19%	8.3µM*	nt	-13%
CCn1c(=O)c([N+](=O)[O-])c(N2CCOCC2)c2ccccc21	i	8%	10µM*	-11%	10%
CCOc1cc(/C=N/OC(C)=O)ccc1OCc1ccccc1	-10%	27%	10µM*	-7%	-3%
CCCn1c(=O)c2sccc2n2c(CCCC(=O)N3CCN(c4ccc(OC)cc4)CC3)nnc12	-9%	nt	nt	-3%	nt
Cc1ccc(CN=C(Nc2ccccc2)NC2CCCCC2)cc1	-10%	10µM*	?	-1%	-8%
C/C(CC1CC(C)OC1=O)=N\NC(N)=S (stereo not drawn)	nt	15%	68%	nt	44%
CN(C)S(=O)(=O)c1ccc2c(c1)N(CC(=O)N1CCC(C(N)=O)CC1)CCS2	4%	nt	nt	6%	nt
Cc1cc(C)cc(N=c2c([N+](=O)[O-])nn(-c3cccc(Cl)c3)n2O)c1	nt	nt	3.7µM*	nt	-29%
COc1cc2c(cc1OC)CN(C(=O)CCNS(=O)(=O)c1ccc(Br)cc1)CC2	-21%	9.3µM*	?	-27%	9%
Cc1cccc(-n2c(C)c(-c3ccccc3)[nH]c2=S)c1	-17%	?	9.3µM*	-15%	25%
Cc1ccc(NC(=O)c2cccc3c(=O)c4c([nH]c23)CCCC4)c(C)c1	-7%	nt	nt	-6%	nt
O=C(CSCc1c(Cl)cccc1Cl)Nc1ccc2c(c1)OCCO2	-5%	49%	3.3µM*	-16%	-41%

High-throughput results as filed in PubChem.
